# An excerpt weighted towards active compounds, which were near 2.4% of everything screened.
# Cruzain inh noDet: blocks cruzain activity in detergent-free assay. P25779. AID 1476. Potency, µM, usual class: inhibitors. purified cruzain, Z-FR-AMC fluorescence, no detergent. 2.3% of 200,000 active; also: nearly all actives have a fitted effect of over 40% in size
# Target sequence (P25779 123-467 limits assumed): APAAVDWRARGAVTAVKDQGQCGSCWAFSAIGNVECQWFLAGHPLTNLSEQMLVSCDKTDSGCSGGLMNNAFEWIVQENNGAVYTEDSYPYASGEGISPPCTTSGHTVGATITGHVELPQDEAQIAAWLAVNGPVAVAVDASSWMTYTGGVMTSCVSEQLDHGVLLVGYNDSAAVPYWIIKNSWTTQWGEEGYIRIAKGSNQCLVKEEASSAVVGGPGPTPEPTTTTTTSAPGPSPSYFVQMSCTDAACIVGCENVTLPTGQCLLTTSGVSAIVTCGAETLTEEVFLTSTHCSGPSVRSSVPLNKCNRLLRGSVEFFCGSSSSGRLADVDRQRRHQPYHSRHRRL
#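 Detergent-free condition (0.00005% Triton X-100) in acetate buffer pH 5.5 with DTT. 1.5 nM enzyme and compound were pre-mixed 15 min, then 2 uM Z-FR-AMC substrate added; reaction progress from fluorescence change between first and third reads (60 s).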
# Cruzain inh Det: inhibitors of Trypanosoma cruzi cruzain with detergent; P25779; purified cruzain, Z-FR-AMC fluorescence, 0.01% Triton; Potency, µM, usual class: inhibitors; 0.43% of 200,000 active; also: nearly all actives have a fitted effect of over 40% in size
#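 Sodium acetate buffer (100 mM, pH 5.5) containing 5 mM DTT and 0.01% Triton X-100 hosted 1.5 nM cruzain and test compound for 15 min at room temperature. Cleavage of 2 uM Z-FR-AMC was then tracked by fluorescence.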
# A number is an active result; 0 = inactive; ? = inconclusive. Calls follow the shape of the dose curve; as a rule, active = well fitted curve in the direction sought with a large enough effect; inconclusive = small, poorly fitted or top-dose-only effect, or another doubt; inactive = no such curve, though single readings can be large; an effect the other way counts as inactive or inconclusive.
SMILES,Cruzain inh noDet,Cruzain inh Det
CN(C)c1oc(-c2ccc(OCc3ccc(Cl)cc3)cc2)nc1C#N,20µM,?
C/C(=N\N=C(/N)SC1CC(=O)N(c2ccc(Br)cc2)C1=O)c1cccs1 (stereo not given),?,0
CC1=CN2C(=N)/C(=C/c3ccco3)C(=O)N=C2S1,0,0
COc1cccc(-c2csc(N3CCN(S(=O)(=O)c4ccc(F)cc4)CC3)n2)c1,25µM,0
N#Cc1c(-c2ccccc2)nc2n(-c3ccccc3)nc(C(=O)Nc3ccccc3)n2c1=O,10µM,0
O=C(COc1ccccc1Cl)N1CCN(CCc2ccccn2)CC1,0,0
Cc1ccc(NC(=S)NC(NC(=O)c2ccco2)C(Cl)(Cl)Cl)cc1 (stereo not given),0,4.47µM
Cc1ccc(Nc2nnc(SCC(=O)Nc3cccc(S(=O)(=O)NC4=NCCCCC4)c3)s2)c(C)c1,0,0
COc1ccc(-c2noc(CN(C(=O)c3ccccc3Cl)C(C)C)n2)cc1,0,0
Cc1ccc(NC(=O)CCn2nc(C)c3c(C)n(-c4ccccc4)nc3c2=O)cc1Cl,?,0
CCC(C)c1ccc(OCCn2cc(/C=N/NC(=O)CSc3nnc(C)s3)c3ccccc32)cc1 (stereo not given),4µM,0
COc1ccc(C2=NN(C(=O)CSc3nc4ccccc4s3)C(c3ccc(OC)cc3)C2)cc1 (stereo not given),?,0
Cc1sc(NC(=O)c2cccs2)nc1-c1ccccc1,0,0
O=[N+]([O-])c1ccc(Cl)c(/C=N/N2CCN(Cc3ccc(Cl)cc3)CC2)c1,0,0
Cc1cccc(N=Nc2ccc(O)c3ncccc23)c1,20µM,0
O=[N+]([O-])c1ccc(N2CCN(c3nc(-c4ccc(Cl)cc4)cs3)CC2)cc1,13µM,0
Cc1ccc(N2C(=O)CSC23C(=O)N(Cc2ccccc2F)c2ccccc23)cc1F (stereo not given),0,0
COc1ccccc1N/C(=N/c1nc(C)cc(C)n1)NC(C)=O,0,0
CCCCc1cc(=O)oc2c(CN3CCCC3)c(O)c(Cl)cc12,?,28µM

# Screening data: PubChem, National Center for Advancing Translational Sciences (NCATS)
